From PubChem
APP 5UTR inh: inhibitors of APP translation via 5'UTR reporter, primary screen, APP 5'UTR luciferase, SH-SY5Y cells. inhibition, % at 2 µM. AID 1285, 2008. 190,000 tested, 0.82% active. SH-SY5Y APP 5'UTR-luciferase reporter, luminescence;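 active = inhibition above a set limit, derived from the sample mean plus 3 SD, cut at about 45% in these data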
aSyn UTR inh: MLPCN primary screen, SNCA 5' untranslated region | alpha-synuclein 5'UTR reporter, inhibitor activity | AID 1813, 2009 | inhibition, % (tested at 7.5 µM) | 300,000 tested, 0.82% active; in the data active = inhibition above about 60%;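 note: H4 neuroglioblastoma cells stably carrying SNCA 5'UTR luciferase fusion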
BaF3 tox: parental Ba/F3 cell viability inhibition, counter-screen for JAK2V617F inhibitor project, murine pro-B, CellTiter-Glo luminescence; CellTiter-Glo ATP luminescence; inhibition, % at 5.6 µM; 220,000 tested, 1.1% active; AID 1486, 2009;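 active = inhibition above a per-campaign cutoff, the mean inhibition of all tested compounds plus 3 SD, cut at about 27% in these data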
Ba/F3 V617F tox: reduced viability of JAK2V617F-dependent Ba/F3 cells, primary screen, JAK2V617F inhibitor project, cell-based, Ba/F3 EpoR-JAK2V617F, luminescence; 220,000 tested, 1.1% active; inhibition, % at 5.6 µM; ATP luminescence;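 active = inhibition above the campaign mean plus 3 SD over all tested compounds, cut at about 24% in these data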;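 note: cytokine-independent growth of Ba/F3 cells driven by EpoR plus mutant JAK2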
IEC-6 cytotox: cytotoxicity in IEC-6 intestinal epithelial cells, primary screen, cytotoxicity control for KLF5 inhibitor project, cell-based, luminescence | IEC-6 cytotoxicity, luminescence viability | inhibition, % at 5 µM | 290,000 tested, 0.78% active
KLF5 inhibitor: KLF5 expression inhibitors, primary screen, DLD-1 cells, luminescence | inhibition, % at 5 µM | 290,000 tested, 0.23% active | DLD-1 KLF5 promoter-luciferase reporter;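 active = inhibition above a per-plate limit of that plate's mean compound inhibition plus 3 SD, cut at about 60% in these data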;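 note: higher means less KLF5 promoter-driven luciferase light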
IEC-6 cytotox cf: cytotoxic compounds in IEC-6 epithelial cells, confirmation, cytotoxicity control, cell-based, luminescence; AID 1907, 2009; IEC-6 rat intestinal epithelial viability; inhibition, % at 5 µM; 1,900 tested, 63% active; shares compounds with IEC-6 cytotox
Large screens that a line does not name were inactive (follow-up assays come after a bar, where shown). Shown are actives, neighbours in structure and some others; about 2.2% of the full set was active somewhere. Cut-off read from the data, not from the text of the source, unless noted: active = inhibition above about 22%; inactive = the rest.

CCN1CCN(CCNC(=O)c2ccc(/C=C3/Sc4ccccc4N(Cc4ccccc4C)C3=O)cc2)CC1	IEC-6 cytotox 30 | IEC-6 cytotox cf inactive
O=C1c2ccccc2C(=O)N1c1cccc2cccnc12	IEC-6 cytotox 44 | IEC-6 cytotox cf inactive
CC(=O)Nc1ccc(SCC(=O)Nc2ccc(Cl)cn2)cc1	none
Cn1c(=O)c2c(nc(NCC3CCCC(CN)C3)n2Cc2ccc(Cl)cc2Cl)n(C)c1=O (stereo unspecified)	IEC-6 cytotox 60 (no result: APP 5UTR inh, BaF3 tox, Ba/F3 V617F tox) | IEC-6 cytotox cf 39
O=C(O)c1ccccc1NC(=O)C1CCCO1 (stereo unspecified)	none
O=c1c2c(nc3c(-c4cccc5ccccc45)c[nH]n13)CCC2	none
CCOc1ccc2nc(NC(=O)c3ccoc3C)sc2c1	BaF3 tox 28, Ba/F3 V617F tox 27, IEC-6 cytotox 26 | IEC-6 cytotox cf 36
CCOC(=O)c1c(-c2ccc(F)cc2)csc1NC(=O)c1c(-c2ccccc2)noc1C	none
COc1ccc(Cc2nc(-c3ccc(NC(=O)c4cccnc4)cc3)no2)cc1	APP 5UTR inh 58, aSyn UTR inh 75, IEC-6 cytotox 31 | IEC-6 cytotox cf 90
Cc1cc(C(=O)NNc2ccc(F)cc2F)no1	IEC-6 cytotox 32 (no result: APP 5UTR inh) | IEC-6 cytotox cf inactive
Cc1cccc(NC(=O)c2ccc([N+](=O)[O-])o2)c1C	IEC-6 cytotox 34 | IEC-6 cytotox cf 23
CC(=O)/C=C/c1ccccc1O	none
O=C(COc1ccccc1Cl)N1CCN(C(=O)c2ccco2)CC1	none (no result: APP 5UTR inh, BaF3 tox, Ba/F3 V617F tox)
Cn1nccc1C(=O)NC1CCCc2c1cnn2-c1ccc(C(C)(C)C)cc1 (stereo unspecified)	IEC-6 cytotox 23 (no result: APP 5UTR inh, BaF3 tox, Ba/F3 V617F tox) | IEC-6 cytotox cf inactive
Cc1ccc(OCc2cc(C(=O)Nc3ccccc3)oc2C)cc1	none
NC1=NC2(CCCC2)N=C(Nc2ccccc2)N1	none (no result: APP 5UTR inh)
O=C1/C(=C/c2ccccn2)COc2ccccc21	none
CC(NC(=O)c1ccc([N+](=O)[O-])o1)C12CC3CC(CC(C3)C1)C2 (stereo unspecified)	IEC-6 cytotox 60 (no result: APP 5UTR inh, BaF3 tox, Ba/F3 V617F tox) | IEC-6 cytotox cf inactive
O=C(CC1CC2CCC1C2)Nc1nc(-c2ccccn2)cs1 (stereo unspecified)	IEC-6 cytotox 29 | IEC-6 cytotox cf inactive
O=C(Nc1ccccc1OC(F)F)c1cccc(S(=O)(=O)N2CCCC2)c1	none (no result: APP 5UTR inh, BaF3 tox, Ba/F3 V617F tox)
